Reference: PubChem BioAssay AID540336 (Broad Institute, 2011)
The whole screen tested about 330,000 compounds, of which about 520 (0.16%) were called active.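 The calls were made as follows: active = inhibition of at least 50% in every replicate; inconclusive = best replicate reaches 50% inhibition but some replicates fall short; inactive = the rest.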 What follows is part of a selection rich in actives, with near analogues and random picks from the rest.

target: Histone acetyltransferase RTT109 (Candida albicans (strain SC5314 / ATCC MYA-2876)) (UniProt Q5AAJ8); assay: inhibitors of C. albicans Rtt109/Vps75 HAT, primary screen, biochemical, ThioGlo CoA-SH fluorescence, plate reader (AID 540336); details: purified Rtt109/Vps75, ThioGlo CoA-SH fluorescence, 4 h; at 34.9 µM; stronger effect = higher value
Sequence (Q5AAJ8 whole entry, looked up): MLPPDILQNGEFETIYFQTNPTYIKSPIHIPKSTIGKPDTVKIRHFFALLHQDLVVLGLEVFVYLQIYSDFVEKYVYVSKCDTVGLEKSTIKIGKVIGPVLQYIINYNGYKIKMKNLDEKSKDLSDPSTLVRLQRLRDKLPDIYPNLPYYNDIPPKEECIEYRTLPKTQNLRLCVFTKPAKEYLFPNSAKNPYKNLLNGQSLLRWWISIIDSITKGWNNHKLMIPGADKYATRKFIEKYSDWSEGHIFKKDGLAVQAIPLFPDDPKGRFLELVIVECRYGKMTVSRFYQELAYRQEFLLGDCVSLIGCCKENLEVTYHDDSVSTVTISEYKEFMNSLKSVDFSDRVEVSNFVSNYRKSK

inhibition, active:
CSc1ccc(NC(=O)/C=C/C(=O)O)cc1 63.6%
CC(=O)N(c1ccc2oc(=O)sc2c1)S(=O)(=O)c1ccc(C)cc1 134%
C[N+]1(CC(O)COc2ccccc2)CCN(C(=O)c2ccc([N+](=O)[O-])cc2)CC1 (configuration not stated) 52.5%
C=CCNC(=O)C1CC2c3ccccc3C1c1ccccc12 (configuration not stated) 50.9%
CCN(CC)CCOc1ccc2c(c1)C(=NNC(=O)c1ccccn1)c1cc(OCCN(CC)CC)ccc1-2 72.5%
FC(F)(F)C1CCCN(c2nsc3ccccc23)C1 (configuration not stated) 129%
COc1cc2c(cc1O)C(SC)=NC(C)(C)C2 85%

inhibition, inactive:
CN(CCc1ccccc1)C(=O)c1cccc(NC(=O)Cc2cccc(NC(=O)C3CCCN(C(=O)CCc4ccccc4)C3)c2)c1 (configuration not stated) 10.3%
COC(=O)c1c(C)oc2ccc(N(C(=O)Oc3ccccc3)S(=O)(=O)c3ccccc3)cc12 0.88%
Cc1ccc2[nH]c(=O)c(CN(CCCN(C)C)C(=O)Nc3cccc(Cl)c3)cc2c1 6.58%
O=c1[nH]n2c(-c3ccccc3)nc(O)c2c2ccccc12 -9.47%
CC(C)(C)S(=O)(=O)N1Cc2cc(CO)cc(CCO)c2[C@H]1CCO -3.04%
Cc1ccc(S(=O)(=O)N2CCC(C(=O)N3CCCCCCC3)CC2)cc1 1.29%
CC(NC(=O)c1ccccc1)C(=O)OCC(=O)Nc1cccc(S(=O)(=O)N2CCCC2)c1 (configuration not stated) 9.23%
CCCCN(C(=O)CSCc1ccc(C)cc1)c1c(N)n(Cc2ccccc2)c(=O)[nH]c1=O -4.15%
C=CCOC(=O)N1CCC2CC1c1cc(-c3ccc(OC)cc3)ccc12 (configuration not stated) -3.1%
CC/C(=C\c1ccc(Cl)cc1)c1ccncc1 -6.6%
O=C(CNC(=O)c1ccccc1F)OCC(=O)c1c[nH]c2ccccc12 3.64%
C=CCCC(=O)N1C[C@H]2CON(C)[C@H]2C[C@H]1c1cccc(Nc2ccccc2)c1 7.97%
COc1ccc(/C=C2\SC(=O)N(CCC(=O)NC3CCS(=O)(=O)C3)C2=O)cc1 (configuration not stated) 11.3%
COCCN(C(=O)C(C)N1C(=O)c2ccccc2C1=O)c1c(N)n(CC(C)C)c(=O)[nH]c1=O (configuration not stated) -5.79%
O=C(O)c1ccc(Cn2cnc3c(=S)nc[nH]c32)cc1 0.573%
COc1cccc2oc(CCc3ccccc3)cc(=O)c12 -16.8%
C=CCNC(=O)C12CC3CC(C1)CC(C(=O)NCC=C)(C3)C2 -14.4%
CCN(CC)S(=O)(=O)c1cccc(NC(=O)c2ccc(S(=O)(=O)N3CCCC3)cc2)c1 -3.62%
N#Cc1c(NC(=O)C2CC(Cl)=CCC2C(=O)O)sc2c1CCCCC2 (configuration not stated) -0.566%
NC(=O)c1ncn([C@@H]2O[C@H](CN=C3NS(=O)(=O)c4ccccc43)[C@@H](O)[C@H]2O)n1 -1.34%
CC(C)=CCc1ccc(O)c(=O)cc1C(C)C 6.99%
O=[N+]([O-])c1ccc(N=NNc2ccc([N+](=O)[O-])cc2)cc1 2.16%
CCOC(=O)Cc1csc(NC(=O)CSc2ccc(Br)cc2)n1 2.14%
O=C(OC12CC3CC(CC(C3)C1)C2)c1ccc(NCc2cc(O)ccc2O)cc1 -1.56%
O=C(Nc1c(Br)cc2c(c1Br)Cc1cc([N+](=O)[O-])ccc1-2)C(Cl)Cl -4.04%
O=C(OCCOc1ccccc1Cl)c1cc(S(=O)(=O)N2CCCCC2)ccc1N1CCOCC1 2.25%
N#CCSc1nc2c(c(=O)n1Cc1ccccc1)C1(CCCC1)Cc1ccccc1-2 8.15%
O=C1NCC(Nc2ccccc2)C(=O)N1 (configuration not stated) -4.85%
COc1cc(OC)c(C(=O)NNC(=O)c2ccc(NS(=O)(=O)c3cccs3)cc2)cc1OC -0.841%
CC1=NN(/C(=N\c2nnc(C)s2)Nc2ccccc2)[C@H](c2ccc(C)cc2)S1 -10.9%
CN(C)CCNC(=O)c1ccc(Cl)c2cc3ccccc3nc12 0.27%
Cc1cccc(NC(=S)N2CCC(C(=O)c3ccc(F)cc3)CC2)c1 -3.47%
CC1(C)N=C(N)NC(Nc2ccc(Cl)cc2)=N1 -1.08%
CC(=O)Oc1ccc(OC(C)=O)c2c1C1C=CC2CC1 -1.25%
C[C@H](O)[C@@H]1C(=O)N2CCc3ccc(N4CCOCC4)cc3[C@@H]2C[C@@H]1N(C)C(=O)C(C)(C)C 0.072%
CC(C=Cc1ccccc1)=NNS(=O)(=O)c1ccc([N+](=O)[O-])cc1 -0.601%
COc1cccc(C=CC(=O)C=CC=Cc2ccccc2)c1 -4.82%
Cc1nn(-c2ccc(F)cc2)c(Cl)c1/C=C(/CCC(=O)O)c1nc2ccccc2s1 3.42%
OCC1(CO)CC2(C1)CC(CO)(CO)C2 -0.212%
Oc1cccc(CCc2ccccn2)c1 -14.8%
CC(=O)OC1CCC2C3CCC4=C(CC(F)C(=O)C4)C3CCC12C (configuration not stated) -7.91%
COc1ccccc1NC(=S)NC(=O)C(C)C -8.37%
COc1ccccc1N(CC(=O)Nc1c(C)n(C)n(-c2ccccc2)c1=O)S(=O)(=O)c1ccccc1 33.3%
O=C(Nc1c(Br)cc2c(c1Br)Cc1ccccc1-2)C(F)(F)F -19.3%
CNc1nc(=O)n(C2CCCO2)cc1C (configuration not stated) 12.5%
